Reference: PubChem BioAssay (NCI)
Several values for one entry are separate records, joined by “and”; a condition that tells them apart may be missing. Equal entries are not always repeated. The panel holds about 83,000 compounds, 20% with a hit somewhere; the sample as a whole holds those more often.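 Growth was measured after 48 h exposure to one concentration of compound in 96-well plates. Values under 10 count as active.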 A number with no mark means an inactive call. Activity calls are given as the source filed them.

Tested on: MDA-MB-468 breast
Experiment: NCI-60 one-dose screen, 48 h (100 = growth as untreated, 0 = no growth, -100 = all killed)
Details: 10 µM unless noted

| SMILES | growth |
| --- | --- |
| Cc1c(N(C)CS(=O)(=O)O)c(=O)n(-c2ccccc2)n1C | 106% |
| O=C(Cc1nc2cc(Cl)c(Cl)cc2nc1CC(=O)c1cccnc1)c1cccnc1 | 33.8% |
| Clc1ccc2[nH]cc(-c3nn4cc(-c5ccncc5)nc4s3)c2c1 | 42.4% |
| OC[C@H]1OC([S-])[C@H](O)[C@@H](O)[C@@H]1O.[Au+] (stereo not given in full) | 90.7% |
| COC(=O)C1(C(=O)OC)C2C(=O)C3C(C21)C3(C(=O)OC(C)(C)C)C(=O)OC(C)(C)C (stereo not given) | 99.4% |
| COc1cc2cc(NCc3ccc(F)cc3)nc(C)c2cc1OC | 62.8% |
| COc1ccc(-c2cc(/C=C3\C(=O)Nc4cc(Cl)ccc43)[nH]n2)cc1 | 11.3% |
| N#C/C(C(=O)c1ccccc1)=C1/C(=O)Nc2ccc(Br)cc21 | 102% |
| CCN1C(=O)N(CC)C2C1NN=c1s/c(=C\c3ccco3)c(=O)n12 (stereo not given) | 13.8% |
| O=c1oc2c(cnc3ccccc32)cc1-c1cccs1 | 107% |
| O=C(NCCCNc1cc(-c2cn(-c3ccccc3)nc2-c2cccc(O)c2)ccn1)Nc1cccc(C(F)(F)F)c1 | 11.2% |
| COc1ccc(-c2ccc(-c3ccc(C(=N)N)o3)o2)cc1 | 15.3% |
| Nc1ccc(Oc2ccccc2)c(Cl)c1 | 92.1% |
| CCC(=O)Nc1ccc(-c2nc(-c3cccc(O)c3)c(-c3ccnc(Br)c3)[nH]2)cc1 | 30.5% |
| Nc1nc(Nc2ccc(Cl)cc2)nn1S(=O)(=O)c1ccc(-c2ccc(F)cc2)cc1 | 96.2% |
| O=C(/C=C/c1ccccc1)c1cccc(O)c1 | 111% and 90.2% |
| O=C(O)c1ccc[n+](CC(=O)N2CCN(c3cc4c(cc3F)c(=O)c(C(=O)O)cn4C3CC3)CC2)c1 | 81.4% |
| O=C1C=CN2C(=O)CC=CC2[C@@H]1O (stereo not given in full) | 110% |
| Clc1cc(Cl)cc(Nc2ccc3c(OCCCN4CCOCC4)cccc3n2)c1 | 20.6% |
| CCOC(=O)Cn1c(-c2nonc2NC(=O)c2ccccc2F)nc2ccccc21 | 76% |

| SMILES | growth |
| --- | --- |
| O=c1[nH]c(=O)n(C2CC(O)C(CO)O2)cc1CO (stereo not given) | 101% |
| CCOC(=O)c1c(C)nc2c(c1N)CC(=O)N2Cc1ccc(F)cc1 | 91% |
| Clc1ccccc1-c1nc2ccccc2[nH]1 | 88.3% |
| CC1=NC(=S)NC(c2ccccc2)/C1=C1/CC(c2ccccc2O)NN1 (stereo not given) | 107% |
| Brc1cccc(-c2cc(-c3ccc4c(c3)OC=CO4)[nH]n2)c1 | 33.4% |
| CC(=O)Oc1ccccc1C(=O)N=C1[Se]CCCN1C(=O)c1ccccc1OC(C)=O | -19.2% (active) |
| O=c1oc2ccc(Cl)cc2cc1-c1cs/c(=N/N=C\c2ccc(Cl)cc2)n1/N=C/c1ccc(Cl)cc1 | 114% |
| CC(=O)[C@@H]1CC[C@]2(C(=O)O)CC[C@]3(C)[C@H](CC[C@@H]4[C@@]5(C)Cc6c([nH]c7ccccc67)C(C)(C)[C@@H]5CC[C@]43C)[C@@H]12 | 82% |
| Cc1cc(C(=O)CCCC(=O)c2cc(C)c(O)c(C)c2)cc(C)c1O | -3.17% (active) |
| C#CC[C@@H]1C[C@]2(C)[C@H]3CC[C@@H]4[C@H]5C(C(=C)C)CC[C@]5(C(=O)NCCCCN)CC[C@@]4(C)[C@]3(C)CC[C@H]2C(C)(C)[C@H]1OC(C)=O (stereo not given in full) | -53.7% (active) |
| CSc1ccc(N(C)c2nc(C)nc3c2CCC3)cc1 | 46.8% |
| COc1ccc(OC)c(NC(=O)/C(C#N)=C/c2ccco2)c1 | 85.2% |
| CC(C)NC(=O)c1cc(-c2ccc(NC(=O)Nc3ccc(F)cc3)cc2)nc2cccnc12 | 88.9% |
| C=CCOC(=O)C1=C(C)NC2=C(C(=O)CC(C)(C)C2)C1c1ccc(OC)cc1 (stereo not given) | 110% |
| COc1ccc(C(Cc2ccccc2)NCCN2CCOCC2)cc1 (stereo not given) | 99.6% |
| CN1CCN(CCCOc2cccc3nc(Nc4cc(Cl)cc(Cl)c4)ccc23)CC1 | -52.6% (active) |
| CCCCCCCCCCCCCCCCOc1ccc(C)cc1 | 106% |
| Oc1ccc(/C=N/Nc2nc3ccccc3s2)c(O)c1 | 20.2% |
| C=C1C(=O)O[C@H]2[C@H]1CC/C(COC(=O)C(=O)c1c[nH]c3ccccc13)=C\CC[C@@]1(C)O[C@@H]21 | -59.8% (active) |
| CCCCCCCC/C=C\CCCCCCCCOc1cccc(CC(=O)NCC[N+]2(C)CCCC2)c1 | 71.8% |
